# Measurements reported in ChEMBL document CHEMBL3988442, “University of Dundee, Small-Polar-MMV Screening Library” (2021).
# Out of some 48,000 compounds screened, about 13,000 (27%) showed an effect of 50% or more. The list shows a part of the results.
# Tested on: Wolbachia pipientis
# Assay: Anti-Wolbachia Cell-Based Screen
# Type: functional
# Parameters: scale not given: in the data most compounds retested in dose-response had high values
# Conditions: 5 µM
row,Structure (SMILES),Percent Effect
1,CC(C)CNC(=O)N1C[C@H]2CCN[C@H]2C1,-21.84%
2,CN(Cc1ccccc1)c1ncccc1CNC1CN2CCC1CC2 (stereo not given),-8.195%
3,COC(=O)NCC1CCC2(CCNCC2)O1.Cl (stereo not given),-32.05%
4,Cl.O=C(N[C@H]1CN[C@H]2CCCO[C@H]21)c1cscn1,6.195%
5,CCN1CCN(c2cncc(Cl)n2)CC1,88.05%
6,COc1ccc(Cl)cc1CC(=O)N1CCN(CC(C)(C)O)CC1,104.9%
7,CC(C)NC(=O)[C@H]1C[C@@H]2[C@@H](C1)OCCN2Cc1ccccn1.O=C(O)C(F)(F)F.O=C(O)C(F)(F)F,2.364%
8,COc1ccccc1OCCCN1CC=C(c2cnn(C)c2)CC1,5.6%
9,O=C(O)C(F)(F)F.O=C(O)C(F)(F)F.c1cncc(COC[C@H]2CC[C@H]3[C@H](CCN3Cc3nccs3)O2)c1,8.415%
10,CCN1CCNC(=O)C12CCN(C(=O)Cc1ccccn1)CC2,118.9%
11,c1cc(NC2CC3(CCN(Cc4cc[nH]n4)C3)C2)ncn1 (stereo not given),-10.13%
12,O=S1(=O)C[C@@H]2[C@H](C1)N(Cc1ccoc1)CCN2Cc1ccncc1,-1.69%
13,Cc1cccc(CO[C@@H]2C[C@H]3CN(c4ncccn4)CCN3C2)n1.O=C(O)C(F)(F)F.O=C(O)C(F)(F)F.O=C(O)C(F)(F)F,-11.39%
14,Clc1cncc(N2CCN(Cc3ccon3)CC2)n1,98.12%
15,Cc1ccc(CN2C[C@@H]3CN(c4ncc(F)cn4)C[C@@H]3C2)cc1.O=C(O)C(F)(F)F,6.106%
16,O=C(O)C(F)(F)F.O=C(c1ccc[nH]1)N1CCC2(CCCN2Cc2cccnc2)CC1,-12.51%
17,O=C(O)C(F)(F)F.O=C(O)C(F)(F)F.c1ccc(N2CC[C@@H]3CN(Cc4ccncc4)CCO[C@@H]3C2)cc1,-7.726%
18,COCCN1C[C@H]2[C@@H](C1)N(C(=O)COc1ccccc1)CC[C@H]2OC,0.3223%
19,Cc1cccnc1CC(C)NC1Cc2ccccc2C1 (stereo not given),-26.27%
20,CNC(=O)[C@@H]1C[C@H]2CN(Cc3c(C)noc3C)C[C@H]2N1C(C)C.O=C(O)C(F)(F)F.O=C(O)C(F)(F)F,-23.54%
21,Cc1nocc1C(=O)N1CCOC2(COCCN(C(C)C)C2)C1.O=C(O)C(F)(F)F (stereo not given),91.68%
22,CC(C)c1nc(C2CCCNC2)no1.Cl (stereo not given),-31.86%
23,CCOCCNC1(c2ccc(Cl)cc2)CCOCC1,-4.765%
24,Cc1nc(CC(=O)N2CCN(Cc3ccc(C#N)cc3)CC2)cs1,-1.564%
25,Cc1ccc(CN2CCO[C@H]3[C@H](OCc4cccnc4)CC[C@@H]32)o1.O=C(O)C(F)(F)F.O=C(O)C(F)(F)F,105.6%
26,O=C(c1nc(=O)[nH]c2ccccc12)N1CCCC2(CCNC2)C1 (stereo not given),12.22%
27,CC(C)N(C)Cc1cncc2c1CCN(CC1CC1)C2.Cl.Cl.Cl,102.9%

row,Structure (SMILES),Percent Effect
1,Cc1cccc(CN2C(=O)C[C@@H]3[C@@H]2CCN3Cc2ccsc2)n1.O=C(O)C(F)(F)F.O=C(O)C(F)(F)F,96.12%
2,COCCN1CCN(Cc2ccncc2)c2ncccc2C1.O=C(O)C(F)(F)F.O=C(O)C(F)(F)F.O=C(O)C(F)(F)F,-7.245%
3,CC[C@H]1CN2CC[C@H]1C[C@@H]2CNCc1ccc(OC(F)(F)F)cc1,-1.711%
4,CCc1ncc(CN2C[C@H]3CC[C@@H]2CN(C(=O)C2CCC2)C3)cn1,-5.818%
5,c1c[nH]c2nc(C3CCCNC3)nc-2c1 (stereo not given),109%
6,Cc1cc(NC2CC3(CCN(Cc4cscn4)C3)C2)ncn1 (stereo not given),115%
7,O=C(NCC1CC1)C1CCC2(CCNCC2)C1 (stereo not given),-14.8%
8,c1cnc(Nc2ccc(C3CCCCN3)cn2)cn1 (stereo not given),123.5%
9,COCC(=O)NC[C@H]1C[C@@H]2CCN1C[C@@H]2CN(C)c1ccccc1,-6.027%
10,CC(=O)C1(c2ccccc2)CCN(C(=O)CC2CNCCO2)CC1 (stereo not given),5.115%
11,Cl.O=C1NC2(CCNCC2)CC1c1ccccc1 (stereo not given),-38.6%
12,CC(C)(O)c1cn(C[C@H]2C[C@@H]3CCN2C[C@@H]3C(=O)N2CCOCC2)nn1,-10.14%
13,CS(=O)(=O)N[C@@H]1CN(Cc2ccncc2)C[C@@H]2CCCO[C@@H]21.O=C(O)C(F)(F)F.O=C(O)C(F)(F)F,-0.6746%
14,CN(C)CCN1CCCC12CCCN(C(=O)c1cccnc1)C2.O=C(O)C(F)(F)F.O=C(O)C(F)(F)F (stereo not given),118%
15,O=C(O)C(F)(F)F.c1cnc(N2CCO[C@@H]3CN(Cc4ccoc4)C[C@@H]3C2)nc1,98.59%
16,O=S(=O)(c1ccc(Cl)cc1)N1C[C@@H]2CCN[C@@H]2C1,-24.32%
17,Cc1ccc(CN2CC[C@@H]3[C@H]2CCC(=O)N3Cc2ccncc2)s1.O=C(O)C(F)(F)F.O=C(O)C(F)(F)F,13.87%
18,CCN1C[C@H]2N(c3ncccn3)CCC[C@@]2(C(=O)NCC2CC2)C1,121.2%
19,CN(C)CCN(C)C[C@H]1CN2CC[C@H]1C[C@@H]2CNC(=O)Nc1ccsc1,9.133%
20,COC(=O)c1ccc(C2SCC(=O)Nc3c2cnn3C(C)(C)C)cc1 (stereo not given),111.9%
21,CC(C)OCCNC1(c2ccc(Cl)cc2)CCOCC1,3.7%
22,CC(C)NC(=O)c1ccc2c(c1)C1(CCN(C(C)C)CC1)C(=O)N2.O=C(O)C(F)(F)F,106.4%
23,CNCc1cn(C[C@H]2CC3CCN2C[C@@H]3C(=O)Nc2ccccc2)nn1 (stereo not given in full),-4.498%
24,N#Cc1cccc(N2CCCC3(CNCCO3)C2)n1.O=C(O)C(F)(F)F.O=C(O)C(F)(F)F (stereo not given),1.133%
25,Cc1ncsc1CN1CC[C@H]2C[C@H](c3ccncn3)O[C@@H]2C1,-3.058%
26,O=C(NC1CCC1)[C@@H]1C[C@@H]2CCN(Cc3ccncc3)C[C@H]2O1.O=C(O)C(F)(F)F.O=C(O)C(F)(F)F,-10.63%
27,O=C(O)C(F)(F)F.O=C(O)C(F)(F)F.c1ccc(O[C@@H]2CO[C@@]3(CCCN(CC4CCOCC4)C3)C2)nc1,-10.07%

row,Structure (SMILES),Percent Effect
1,CN(C[C@@H]1CCC[C@@H]2CN(Cc3cccnc3)C[C@@H]21)C1CC1.O=C(O)C(F)(F)F.O=C(O)C(F)(F)F,2.908%
2,CN(C)CCN1CCN(Cc2ccco2)Cc2cccnc21.O=C(O)C(F)(F)F.O=C(O)C(F)(F)F.O=C(O)C(F)(F)F,95.25%
3,CNC(=O)c1ccc2c(c1)C1(CCN(CC(C)C)CC1)C(=O)N2.O=C(O)C(F)(F)F,-7.062%
4,CCN(C)c1ncc2c(c1C(=O)O)CCN(C1CCOC1)C2.O=C(O)C(F)(F)F.O=C(O)C(F)(F)F (stereo not given),-4.446%
5,O=C(O)C(F)(F)F.O=C(O)C(F)(F)F.O=C(O)C(F)(F)F.O=C(O)C(F)(F)F.c1cc(CN2C[C@@H]3OCCN(CCN4CCCC4)[C@@H]3C2)ccn1,0.06106%
6,Cc1ccc(C(=O)N2CC[C@H]3[C@H]2CCN3CC2CCOCC2)cn1,4.595%
7,CC1C(=O)Nc2cccnc2N1S(=O)(=O)c1ccc(C#N)c(Cl)c1 (stereo not given),12.36%
8,Cc1cccc(CN2C[C@H](NS(C)(=O)=O)[C@@H]3OCCC[C@@H]32)n1.O=C(O)C(F)(F)F.O=C(O)C(F)(F)F,-8.995%
9,Cc1cccc(CO[C@@H]2CC[C@H]3[C@H]2OCCN3Cc2ccoc2)n1,89.7%
10,Cc1cccc(CN2CC[C@@H]3[C@@H]2CCN3C(=O)c2ccno2)n1.O=C(O)C(F)(F)F.O=C(O)C(F)(F)F,-0.9424%
11,CNC(=O)[C@H]1C[C@@H]2CN(c3cc(OC)ncn3)C[C@@H]2N1C(C)C,-9.424%
12,Cl.O=C(C1CC=CC1)N1CCC2(CC1)CNCCO2,-11.15%
13,COc1ncccc1CN1C[C@H]2CCN(c3ncccn3)C[C@H]2C1.O=C(O)C(F)(F)F,102%
14,c1cnc(N2CCOCC3(CNCCO3)C2)nc1 (stereo not given),-30.03%
15,Cc1ccc(N2CC[C@@H]3[C@@H]2CCN3Cc2ccsc2)nn1.O=C(O)C(F)(F)F.O=C(O)C(F)(F)F,101.6%
16,COCCN1CCC2(CC1)C(=O)Nc1ccc(C(=O)NC(C)C)cc12.O=C(O)C(F)(F)F,101%
17,Cc1cc(CN2C[C@@H]3COC[C@]3(CNC(=O)N(C)C)C2)no1.O=C(O)C(F)(F)F,-12.05%
18,CC(C)(C)c1cc(=O)[nH]c(C2(N)CCCC2)n1,3.211%
19,Cc1nn(C)c2ncc(S(=O)(=O)N3CCCN4CCCC4C3)cc12 (stereo not given),-8.04%
20,COCCn1cc(C(=O)Nc2nc3c(s2)CCC3)c2ccccc21,108.8%
21,CN(C)C(=O)COC[C@H]1CC[C@@H]2[C@@H](CCN2Cc2ccccn2)O1.O=C(O)C(F)(F)F.O=C(O)C(F)(F)F,-0.6188%
22,Cc1cc(O)nc(C2CCCNC2)n1.Cl (stereo not given),166.7%
23,Cc1ccc(N2CC[C@@H]3CN(Cc4cccc(C)n4)C[C@@H]3C2)nn1.O=C(O)C(F)(F)F,-3.12%
24,CN(CCc1ccccc1)Cc1c(C2CC2)[nH]c2ncccc12,128%
25,CCN1CCOCC2(C1)CN(C(=O)c1c(C)noc1C)CCO2 (stereo not given),103.8%
26,c1csc(CN2CC[C@H]3C[C@H](c4ccncn4)O[C@@H]3C2)c1,13.32%
